Measurements reported in PubChem BioAssay AID1159580 (chemical genetic matrix, 2015).
Screen size: about 5,500 compounds; about 2,000 (36%) were called active. Another 18% or so got no clear call; they are omitted. Some of the results follow. Unmarked numbers belong to inactive results. Cut-off read from the data, not from the text of the source: active = normalized growth mostly below about 0.91 (no sharp cut-off); inconclusive = no clear call, values can overlap the other calls; inactive = mostly above about 0.92.

Assay: chemical genetic growth profiling, strain panel (AID 1159580);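 note: tested at 20 µM; growth read once vehicle control cultures reached saturation at 30 °C; 1 = growth at the plate median or of vehicle wells; lower values mean less growth of the strain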
Details: S. cerevisiae deletion strains, growth OD
[1] = locus YDL101C, strain DUN1, active compounds read low
[2] = locus YJL095W, strain BCK1, active compounds read low
[3] = locus YOR061W, strain CKA2, active compounds read low

CC(C)c1ccc(-c2cc(=O)c3ccccc3o2)cc1
normalized growth (locus YAR019C, strain CDC15, active compounds read low): 0.937 | normalized growth (locus YBL105C, strain PKC1, active compounds read low): 0.935 | normalized growth (locus YBR135W, strain CKS1, active compounds read low): 0.932 | normalized growth (locus YBR136W, strain MEC1, active compounds read low): 0.941 | normalized growth (locus YBR160W, strain CDC28, active compounds read low): 0.941 | normalized growth (locus YDL017W, strain CDC7, active compounds read low): 0.932 | normalized growth (locus YDL028C, strain MPS1, active compounds read low): 0.933 | normalized growth [1]: 0.945 | normalized growth (locus YDL108W, strain KIN28, active compounds read low): 0.934 | normalized growth (locus YDL132W, strain cdc53, active compounds read low): 0.948 | normalized growth (locus YDL214C, strain PRR2, active compounds read low): 0.814 | normalized growth (locus YDR052C, strain DBF4, active compounds read low): 0.944 | normalized growth (locus YDR054C, strain cdc34, active compounds read low): 0.917 | normalized growth (locus YDR226W, strain ADK1, active compounds read low): 0.931 | normalized growth (locus YDR477W, strain SNF1, active compounds read low): 0.791 | normalized growth (locus YER123W, strain YCK3, active compounds read low): 0.721 | normalized growth (locus YER133W, strain GLC7, active compounds read low): 0.762 | normalized growth (locus YFL009W, strain cdc4, active compounds read low): 0.921 | normalized growth (locus YFL029C, strain CAK1, active compounds read low): 0.932 | normalized growth (locus YFR003C, strain YPI1, active compounds read low): 0.928 | normalized growth (locus YFR019W, strain FAB1, active compounds read low): 0.864 | normalized growth (locus YFR028C, strain CDC14, active compounds read low): 0.915 | normalized growth (locus YGR040W, strain KSS1, active compounds read low): 0.728 | normalized growth (locus YGR052W, strain FMP48, active compounds read low): 0.759 | normalized growth (locus YGR092W, strain DBF2, active compounds read low): 0.569 | normalized growth (locus YHR030C, strain SLT2, active compounds read low): 0.631 (active) | normalized growth (locus YHR079C, strain IRE1, active compounds read low): 0.849 | normalized growth (locus YHR082C, strain KSP1, active compounds read low): 0.875 | normalized growth (locus YHR205W, strain SCH9, active compounds read low): 0.82 | normalized growth (locus YIL147C, strain SLN1, active compounds read low): 0.932 | normalized growth [2]: 0.82 | normalized growth (locus YJL128C, strain PBS2, active compounds read low): 0.86 | normalized growth (locus YJL157C, strain FAR1, active compounds read low): 0.832 | normalized growth (locus YJR016C, strain ILV3, active compounds read low): 0.922 | normalized growth (locus YJR066W, strain TOR1 (second series), active compounds read low): 0.633 | normalized growth (locus YJR066W, strain TOR1, active compounds read low): 0.863 | normalized growth (locus YKL048C, strain ELM1, active compounds read low): 0.797 (active) | normalized growth (locus YKL067W, strain YNK1, active compounds read low): 0.812 | normalized growth (locus YKL101W, strain HSL1, active compounds read low): 0.725 | normalized growth (locus YKL193C, strain SDS22, active compounds read low): 0.928 | normalized growth (locus YKL203C, strain TOR2, active compounds read low): 0.836 | normalized growth (locus YLR113W, strain HOG1, active compounds read low): 0.596 (active) | normalized growth (locus YLR133W, strain CKI1, active compounds read low): 0.855 | normalized growth (locus YLR403W, strain SFP1, active compounds read low): 0.858 | normalized growth (locus YML070W, strain DAK1, active compounds read low): 0.698 | normalized growth (locus YMR001C, strain CDC5, active compounds read low): 0.921 | normalized growth (locus YMR205C, strain PFK2 (second series), active compounds read low): 0.846 | normalized growth (locus YMR277W, strain FCP1, active compounds read low): 0.917 | normalized growth (locus YNL006W, strain LST8, active compounds read low): 0.932 | normalized growth (locus YNL020C, strain ARK1, active compounds read low): 0.833 | normalized growth (locus YNL161W, strain CBK1, active compounds read low): 0.934 | normalized growth (locus YNL183C, strain NPR1, active compounds read low): 0.861 | normalized growth (locus YNL207W, strain RIO2, active compounds read low): 0.924 | normalized growth (locus YNL222W, strain SSU72, active compounds read low): 0.934 | normalized growth (locus YNL307C, strain MCK1 (second series), active compounds read low): 0.809 | normalized growth (locus YOL078W, strain AVO1, active compounds read low): 0.928 | normalized growth (locus YOL136C, strain PFK27, active compounds read low): 0.792 | normalized growth [3]: 0.822 | normalized growth (locus YOR119C, strain RIO1, active compounds read low): 0.778 | normalized growth (locus YOR231W, strain MKK1, active compounds read low): 0.799 | normalized growth (locus YOR329C, strain SCD5, active compounds read low): 0.939 | normalized growth (locus YPL031C, strain PHO85, active compounds read low): 0.781 | normalized growth (locus YPL153C, strain RAD53, active compounds read low): 0.716 | normalized growth (locus YPL204W, strain HRR25, active compounds read low): 0.724 | normalized growth (locus YPL209C, strain IPL1, active compounds read low): 0.937 | normalized growth (locus YPL256C, strain CLN2, active compounds read low): 0.714 (active) | normalized growth (locus YPR025C, strain CCL1, active compounds read low): 0.937 | normalized growth (locus YPR106W, strain ISR1, active compounds read low): 0.926 | normalized growth (locus YPR111W, strain DBF20, active compounds read low): 0.918 | normalized growth (strain NNK1, active compounds read low): 0.921 | normalized growth (strain TSCII, active compounds read low): 0.929

COc1ccc(-c2cc(=O)c3c(OC)cccc3o2)cc1
normalized growth (locus YBR021W, strain FUR4, active compounds read low): 0.978 | normalized growth (locus YBR229C, strain ROT2, active compounds read low): 1.04 | normalized growth (locus YCL029C, strain bik1, active compounds read low): 1.05 | normalized growth (locus YDL035C, strain GPR1, active compounds read low): 1.03 | normalized growth (locus YDL074C, strain BRE1, active compounds read low): 1.09 | normalized growth [1]: 1.03 | normalized growth (locus YDL185W, strain tfp1, active compounds read low): 1.02 | normalized growth (locus YDL192W, strain arf1, active compounds read low): 1.06 | normalized growth (locus YDR101C, strain arx1, active compounds read low): 1.01 | normalized growth (locus YDR162C, strain NBP2, active compounds read low): 1.05 | normalized growth (locus YDR318W, strain mcm21, active compounds read low): 1.03 | normalized growth (locus YDR388W, active compounds read low): 1.04 | normalized growth (locus YDR502C, strain sam2, active compounds read low): 1.01 | normalized growth (locus YER110C, active compounds read low): 1.02 | normalized growth (locus YER155C, strain BEM2, active compounds read low): 1.03 | normalized growth (locus YER167W, strain BCK2, active compounds read low): 1.04 | normalized growth (locus YGL078C, strain dbp3, active compounds read low): 0.944 | normalized growth (locus YGL086W, strain mad1, active compounds read low): 1.01 | normalized growth (locus YGL248W, strain PDE1, active compounds read low): 1.05 | normalized growth (locus YGR135W, strain pre9, active compounds read low): 1 | normalized growth (locus YGR252W, strain gcn5, active compounds read low): 0.89 | normalized growth (locus YHR079C, strain IRE1 (second series), active compounds read low): 1.02 | normalized growth (locus YHR094C, strain hxt1, active compounds read low): 1.01 | normalized growth (locus YHR129C, strain ARP1, active compounds read low): 1.06 | normalized growth (locus YHR200W, strain rpn10, active compounds read low): 1.04 | normalized growth (locus YIL066C, strain RNR3, active compounds read low): 1.06 | normalized growth (locus YIL073C, strain SPO22, active compounds read low): 1.11 | normalized growth (locus YIL125W, strain kgd1, active compounds read low): 1.04 | normalized growth (locus YIR030C, strain dcg1, active compounds read low): 1.05 | normalized growth [2]: 1.1 | normalized growth (locus YJL134W, strain LCB3, active compounds read low): 1.04 | normalized growth (locus YJL168C, strain set2, active compounds read low): 1.03 | normalized growth (locus YJL187C, strain SWE1 (second series), active compounds read low): 1.03 | normalized growth (locus YJR043C, strain POL32, active compounds read low): 1.04 | normalized growth (locus YJR075W, strain HOC1, active compounds read low): 1.06 | normalized growth (locus YKL009W, strain mrt4, active compounds read low): 0.911 | normalized growth (locus YKL068W, active compounds read low): 1.02 | normalized growth (locus YKL085W, strain MDH1 (second series), active compounds read low): 1.04 | normalized growth (locus YKL085W, strain MDH1, active compounds read low): 1.04 | normalized growth (locus YKR001C, strain vps1, active compounds read low): 1.09 | normalized growth (locus YLR039C, strain RIC1, active compounds read low): 1.28 | normalized growth (locus YLR058C, strain SHM2, active compounds read low): 1.03 | normalized growth (locus YLR102C, strain apc9, active compounds read low): 1.02 | normalized growth (locus YLR262C, strain YPT6, active compounds read low): 1.21 | normalized growth (locus YLR268W, strain sec22, active compounds read low): 1.02 | normalized growth (locus YLR371W, strain rom2, active compounds read low): 1.06 | normalized growth (locus YLR418C, strain cdc73, active compounds read low): 1.12 | normalized growth (locus YML016C, strain PPZ1, active compounds read low): 1.05 | normalized growth (locus YML032C, strain rad52, active compounds read low): 0.998 | normalized growth (locus YML124C, strain tub3, active compounds read low): 1.03 | normalized growth (locus YMR078C, strain ctf18, active compounds read low): 1.03 | normalized growth (locus YMR223W, strain ubp8, active compounds read low): 1.01 | normalized growth (locus YMR307W, strain GAS1, active compounds read low): 1.22 | normalized growth (locus YNL067W, strain RPL9B, active compounds read low): 1.04 | normalized growth (locus YNL153C, strain GIM3, active compounds read low): 1.02 | normalized growth (locus YNL233W, strain BNI4, active compounds read low): 1.08 | normalized growth (locus YNL250W, strain rad50, active compounds read low): 1.05 | normalized growth (locus YNL271C, strain bni1, active compounds read low): 1.04 | normalized growth (locus YNL298W, strain CLA4, active compounds read low): 0.98 | normalized growth (locus YNL307C, strain MCK1, active compounds read low): 1.03 | normalized growth (locus YNL322C, strain KRE1, active compounds read low): 1.04 | normalized growth (locus YNR052C, strain pop2, active compounds read low): 1.01 | normalized growth (locus YOL006C, strain TOP1, active compounds read low): 1.25 | normalized growth (locus YOL012C, strain htz1): 1.26 | normalized growth (locus YOL147C, strain pex11, active compounds read low): 1.03 | normalized growth [3]: 1.05 | normalized growth (locus YOR069W, strain VPS5, active compounds read low): 1.04 | normalized growth (locus YOR136W, strain idh2, active compounds read low): 1.03 | normalized growth (locus YOR144C, strain elg1, active compounds read low): 1.01 | normalized growth (locus YOR184W, strain ser1, active compounds read low): 1.01 | normalized growth (locus YOR316C, strain cot1, active compounds read low): 1.02 | normalized growth (locus YPR119W, strain clb2, active compounds read low): 1.05 | normalized growth (locus YPR141C, strain kar3, active compounds read low): 1.05 | normalized growth (locus YPR163C, strain tif3, active compounds read low): 1.02 | normalized growth (locus YPR167C, strain met16, active compounds read low): 1.02 | normalized growth (strain wtn01, active compounds read low): 1.01
